Assay results taken from PubChem BioAssay (Tox21).
“And” between values parts separate entries of the source, which are not always exact repeats. Equal entries are not always repeated. Inconclusive results are not listed. A call without a number means that no potency is given here. A structure can be active in one record and inactive in another. The source made the active and inactive calls. Calls come from the whole dose curve; as a rule, active = well fitted cell-killing curve with a large enough effect in the repeat runs; inconclusive = weak or mixed curves; inactive = no such curve, though single readings can be large or run the other way.

experiment: qHTS assay to identify small molecule antagonists of the androgen receptor (AR) signaling pathway - cell viability counter screen (AID 743033; note: nearly all actives have a fitted effect of over 45% in size); conditions: AR-bla HEK293 viability, CellTiter-Glo luminescence, 16 h; series mostly up to 58.5 µM
Potency is the fitted concentration of half-maximal effect.

Question: With `CCCCOCCOC(=O)c1ccccc1C(=O)OCCOCCCC` as the compound, how does the Potency read?
Answer: The Potency was 53.8 µM (active) and inactive.

Question: With `O=C(O)CP(=O)(O)O` as the compound, how does the Potency read?
Answer: The Potency was “inactive”.

Question: For `O=C(Nc1ccccc1SSc1ccccc1NC(=O)c1ccccc1)c1ccccc1`, which Potency is on record?
Answer: The Potency was 11 µM (active) and 19.5 µM (active).

Question: With `CC(N)=O` as the compound, how does the Potency read?
Answer: The Potency was “inactive”.

Question: For `NC12CC3CC(CC(C3)C1)C2`, which Potency is on record?
Answer: Its Potency is “inactive”.

Question: Which Potency does the source give for `Cc1cccc(O)c1C` here?
Answer: Its Potency is “inactive”.

Question: With `[Cl][In]([Cl])[Cl]` as the compound, how does the Potency read?
Answer: Its Potency is “inactive”.

Question: For `BrC1CCC(Br)C(Br)CCC(Br)C(Br)CCC1Br` (stereo unspecified), which Potency is on record?
Answer: Its Potency is 46.5 µM (active).

Question: Which Potency does the source give for `Nc1nc(=S)c2[nH]cnc2[nH]1` here?
Answer: Its Potency is 26.8 µM (active) and 1.95 µM (active).

Question: For `O=C(Oc1ccccc1)c1ccccc1O`, which Potency is on record?
Answer: The Potency was “inactive”.

Question: With `CC(C)CCOCc1ccccc1` as the compound, how does the Potency read?
Answer: Its Potency is “inactive”.

Question: For `Cc1ccc(-c2cc(C(F)(F)F)nn2-c2ccc(S(N)(=O)=O)cc2)cc1`, which Potency is on record?
Answer: The Potency was 34.5 µM (active) and 43.6 µM (active).

Question: For `CN(C)c1ccc(C(=C2C=CC(=[N+](C)C)C=C2)c2ccccc2)cc1`, which Potency is on record?
Answer: The Potency was 0.155 µM (active).

Question: For `CCCCC/C=C/CC1CC(=O)OC1=O` (stereo unspecified), which Potency is on record?
Answer: Its Potency is “inactive”.

Question: With `Cc1occc(=O)c1OC(=O)C(C)C` as the compound, how does the Potency read?
Answer: Its Potency is “inactive”.

Question: With `Nc1ccc(O)cc1` as the compound, how does the Potency read?
Answer: The Potency was “inactive”.

Question: With `O=C1OC2(c3ccc(O)cc3Oc3cc(O)ccc32)c2ccccc21` as the compound, how does the Potency read?
Answer: Its Potency is “inactive”.

Question: With `CCC(C)(Oc1ccc(C2(c3ccc(OC(C)(CC)C(=O)O)cc3)CCCCC2)cc1)C(=O)O` (stereo unspecified) as the compound, how does the Potency read?
Answer: Its Potency is “inactive”.

Question: With `O=Cc1ccc(Cl)cc1` as the compound, how does the Potency read?
Answer: The Potency was “inactive”.

Question: With `Cc1ccnc2c1NC(=O)c1cccnc1N2C1CC1` as the compound, how does the Potency read?
Answer: The Potency was “inactive”.

Question: Which Potency does the source give for `CC(=O)OCC1=C(C(=O)O)N2C(=O)[C@@H](NC(=O)Cc3cccs3)[C@H]2SC1` here?
Answer: The Potency was “inactive”.
